Results as given in the supplement of paper PMC11150407.
About 180 (8.6%) of roughly 2,100 compounds showed an effect of 50% or more. Only a selection was taken, and strong results are over-represented in it overall.

system: MOLM1 and UCSD/AML1 (averaged); experiment: cell viability relative to DMSO control (POC); higher = less growth inhibition; conditions: 1 µM; 72 h
Procedure: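 Primary viability screen in the 3q26 EVI1-high AML cell lines MOLM1 and UCSD/AML1 (1.5e3 cells/well, 384-well), compounds at 1 uM for 72 h. ATP CellTiter-Glo read-out given as percent of viable cells over DMSO control (POC), averaged over duplicates. DMSO was the negative control and 5 uM etoposide the positive control. This mapping covers the MicroSource Spectrum and Selleck anticancer libraries (drug names).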

| SMILES | cell viability [%] |
| --- | --- |
| COc1cc2c(cc1O)C[C@H]1c3c(cc(O)c(OC)c3-2)CCN1C | 99 |
| CC1(C)C(=O)[C@@H]2O[C@@H]2[C@@]2(C)C1C[C@@H](O)[C@]1(C)C2CC[C@@]2(C)[C@H](c3ccoc3)OC(=O)C3OC321 (stereo partly drawn) [1,2alpha-EPOXYDEACETOXYDIHYDROGEDUNIN] | 91.4 |
| C[C@H]1O[C@@H](O[C@H]2[C@@H](O)C[C@H](O[C@H]3[C@@H](O)C[C@H](O[C@H]4CC[C@@]5(C)[C@H](CC[C@@H]6[C@@H]5CC[C@]5(C)[C@@H](C7=CC(=O)OC7)[C@@H](O)C[C@]65O)C4)O[C@@H]3C)O[C@@H]2C)C[C@H](O)[C@@H]1O | 3.82 |
| C[C@H](N)[C@H](O)c1ccc(O)c(O)c1 | 105 |
| CC(C)C[C@H]1C(=O)N2CCC[C@H]2[C@]2(O)O[C@](NC(=O)[C@@H]3C=C4c5cccc6[nH]c(Br)c(c56)C[C@H]4N(C)C3)(C(C)C)C(=O)N12 | 108 |
| c1cc2c(cc1[C@H]1OC[C@H]3[C@@H]1CO[C@H]3c1ccc3c(c1)OCO3)OCO2 | 84.6 |
| O=C1C(Cl)=C(Cl)C(=O)C(Cl)=C1Cl | 114 |
| CCSCC[C@H](N)C(=O)O | 99.2 |
| C[C@H]1CC[C@]2(NC1)O[C@H]1C[C@H]3[C@@H]4CC[C@H]5C[C@@H](O[C@@H]6O[C@H](CO)[C@H](O[C@@H]7O[C@H](CO)[C@@H](O)[C@H](O[C@@H]8OC[C@@H](O)[C@H](O)[C@H]8O)[C@H]7O[C@@H]7O[C@H](CO)[C@@H](O)[C@H](O)[C@H]7O)[C@H](O)[C@H]6O)CC[C@]5(C)[C@H]4CC[C@]3(C)[C@H]1[C@@H]2C | 65.2 |
| COP(=S)(OC)Oc1ccc(Sc2ccc(OP(=S)(OC)OC)cc2)cc1 | 101 |
| O=C(O)CC[N+](=O)[O-] [BOVINOCIDIN (3-nitropropionic acid)] | 94.6 |
| C[C@H]1CC[C@]2(NC1)O[C@H]1C[C@H]3[C@@H]4CC[C@H]5C[C@@H](O)CC[C@]5(C)[C@H]4CC[C@]3(C)[C@H]1[C@@H]2C | 93.3 |
| C=C[C@H]1CN2CC[C@H]1C[C@@H]2[C@@H](O)c1ccnc2ccccc12 | 113 |
| CN1CCc2cc3c(cc2C1O)OCO3 (stereo not drawn) | 102 |
| NC(=O)c1ccc(N)nc1 | 88 |
| CC1=C2C(=CO[C@H](C)[C@H]2C)C(O)=C(C(=O)O)C1=O | 104 |
| COC[C@]12CN(C=O)[C@@H]3[C@@H]4[C@H](OC)[C@H]1[C@@]3([C@@H](OC)C[C@H]2O)[C@@H]1C[C@@]2(O)[C@H](OC(=O)c3ccccc3)[C@@H]1[C@]4(OC(C)=O)[C@@H](O)[C@@H]2OC | 111 |
| O=C(NC(=O)c1c(F)cccc1F)Nc1ccc(Cl)cc1 | 118 |
| CC1=C(O)C(=O)C=C2C1=CC=C1[C@@]2(C)CC[C@@]2(C)[C@@H]3C[C@](C)(C(=O)O)CC[C@]3(C)CC[C@]12C | 30.1 |
| C/C(=C\c1csc(C)n1)[C@@H]1C[C@@H]2O[C@]2(C)CCC[C@H](C)[C@H](O)[C@@H](C)C(=O)C(C)(C)[C@@H](O)CC(=O)O1 [Epothilone B (EPO906)] | 13.4 |

| SMILES | cell viability [%] |
| --- | --- |
| CNC(=O)Oc1ccc2c(c1)[C@]1(C)CCN(C)[C@@H]1N2C | 106 |
| CCN1C[C@]2(COC)[C@H](O)C[C@H](OC)[C@@]34[C@@H]5C[C@@]6(O)[C@H](OC(=O)c7ccccc7)[C@@H]5[C@@](OC(C)=O)([C@@H]([C@H](OC)[C@H]23)[C@@H]14)[C@@H](O)[C@@H]6OC | 100 |
| CC1=CCCC2C1(C)CCC(C)C2(C)CC/C(C)=C/Cn1c[n+](C)c2c(N)ncnc21 (stereo not drawn) [AGELASINE (stereochemistry of diterpene unknown)] | 109 |
| COc1cc2c(cc1OC)[C@@H]1C(=O)c3ccc4c(c3O[C@@H]1CO2)CC(C(C)C)O4 (stereo partly drawn) | 77.8 |
| CSc1nc(NC(C)C)nc(NC(C)C)n1 | 102 |
| N#Cc1c(Cl)c(Cl)c(Cl)c(C#N)c1Cl | 1.55 |
| C[C@]12CC[C@H](O)C[C@H]1CC[C@@H]1[C@@H]2CC[C@]2(C)[C@@H](C3=CC(=O)OC3)[C@@H](O)C[C@]12O | 99.6 |
| COc1ccc(C[C@H]2NC[C@H](O)[C@H]2OC(C)=O)cc1 | 3.59 |
| COc1cc2c(cc1OC)[C@@H]1C(=O)c3ccc(OC)c(CC=C(C)C)c3O[C@@H]1CO2 | 103 |
| C[C@H]1C(=O)O[C@@H]2CCN3CC=C(COC(=O)[C@](C)(O)[C@]1(C)O)[C@H]23 | 103 |
| CN[C@@H](C)[C@@H](O)c1ccccc1 | 105 |
| C/C(=C\c1csc(C)n1)[C@@H]1C[C@@H]2O[C@@H]2CCC[C@H](C)[C@H](O)[C@@H](C)C(=O)C(C)(C)[C@@H](O)CC(=O)O1 [Epothilone A] | 18.5 |
| COC(=O)NC(=S)Nc1ccccc1NC(=S)NC(=O)OC | 116 |
| CC(=O)O[C@H]1C[C@@H]2CC[C@@H]3[C@H](CC[C@@]4(C)[C@H]3C[C@H]([N+]3(C)CCCCC3)[C@@H]4OC(C)=O)[C@@]2(C)C[C@@H]1[N+]1(C)CCCCC1 | 88.6 |
| O=c1ccc2c(O)c3ccoc3cc2o1 | 91.2 |
| CNC1CC(N)C(O)C(OC2OC(CO)C(O)C3OC4(OC(C(N)CO)C(O)C(O)C4O)OC23)C1O (stereo not drawn) | 103 |
| COc1cc([C@@H]2c3cc4c(cc3[C@H](OC(C)=O)[C@H]3COC(=O)[C@H]23)OCO4)cc(OC)c1OC | 6.04 |
| O=C(NC(=O)c1c(F)cccc1F)Nc1cc(Cl)c(OC(F)(F)C(F)C(F)(F)F)cc1Cl (stereo not drawn) | 93.9 |
| CCN1C[C@]2(OC(=O)c3ccccc3NC(C)=O)CC[C@H](OC)[C@@]34[C@@H]2C[C@@H]([C@@H]13)[C@@]1(O)C[C@H](OC)[C@H]2C[C@@H]4[C@]1(O)[C@H]2OC | 96.8 |
| S=C=NCc1ccccc1 | 95.3 |

| SMILES | cell viability [%] |
| --- | --- |
| CC(=O)C1CCC2C3CCC4C[C@H](O)CCC4(C)C3C[C@H](O)C12C (stereo partly drawn) [DIHYDROXY (3alpha,12alpha)PREGNAN-20-ONE] | 105 |
| C[C@@H]1CC[C@@]2(OC1)O[C@H]1[C@@H](O)[C@H]3[C@@H]4CC[C@H]5C[C@@H](O[C@@H]6O[C@H](CO)[C@H](O[C@@H]7O[C@H](CO)[C@@H](O)[C@H](O[C@@H]8OC[C@@H](O)[C@H](O)[C@H]8O)[C@H]7O[C@@H]7O[C@H](CO)[C@H](O)[C@H](O[C@@H]8O[C@H](CO)[C@@H](O)[C@H](O)[C@H]8O)[C@H]7O)[C@H](O)[C@H]6O)[C@H](O)C[C@]5(C)[C@H]4CC[C@]3(C)[C@H]1[C@@H]2C | 92.7 |
| N#C/C(=C\c1ccc(O)cc1)C(=O)O [alpha-CYANO-4-HYDROXYCINNAMIC ACID] | 113 |
| CN1C2CCC1CC(O)C2 (stereo not drawn) | 109 |
| C[C@]12CCC(=O)C[C@@H]1CC[C@@H]1[C@@H]2CC[C@]2(C)C(=O)CC[C@@H]12 [5alpha-ANDROSTAN-3,17-DIONE] | 101 |
| CNC(=O)Oc1cccc2c1OC(C)(C)C2 | 85.3 |
| O=C1CCC[C@@H]2[C@H]3C[C@@H](CN12)[C@@H]1CCCCN1C3.[O-][Cl+3]([O-])([O-])O | 95.6 |
| Nc1ncn[nH]1 | 109 |
| CN1C[C@H](C(=O)N[C@]2(C)O[C@@]3(O)[C@@H]4CCCN4C(=O)[C@H](Cc4ccccc4)N3C2=O)C[C@@H]2c3cccc4[nH]cc(c34)C[C@H]21 | 112 |
| C/C=C(/C)C(=O)O[C@H]1CC[C@@]2(C)[C@@H]3CC[C@H]4[C@]5(O)C[C@H](O)[C@@]6(O)[C@@H](CN7C[C@@H](C)CC[C@H]7[C@@]6(C)O)[C@]5(O)C[C@@]42O[C@]13O | 94.9 |
| COC(=O)C1=CCCN(C)C1 | 98.5 |
| CC[C@@H](C)C(=O)O[C@H]1[C@H](O)[C@H]2[C@@H](CN3C[C@@H](C)CC[C@H]3[C@@]2(C)O)[C@@H]2C[C@]34O[C@]5(O)[C@@H](OC(=O)[C@@](C)(O)CC)CC[C@@]3(C)[C@@H]5[C@@H](OC(C)=O)[C@@H](OC(C)=O)[C@H]4[C@@]21O | 89.1 |
| CC(C)(O)[C@@H]1[C@H]2OC(=O)[C@@H]1[C@]1(O)C[C@H]3O[C@]34C(=O)O[C@H]2[C@]14C | 87.8 |
| CC(C)CCCC1(C)C=Cc2c(O)c3c(c(CCC(C)C)c2O1)OC12C(CC4CC1C(C)(C)OC2(CCC(C)C(=O)O)C4O)C3=O (stereo not drawn) | 106 |
| C#CCOS(=O)OC1CCCCC1Oc1ccc(C(C)(C)C)cc1 (stereo not drawn) | 89.9 |
| C[C@@H]1O[C@@H](O[C@@H]2C=C3CC[C@@H]4[C@H](CC[C@]5(C)[C@@H](c6ccc(=O)oc6)CC[C@]45O)[C@@]3(C)CC2)[C@H](O)[C@H](O)[C@H]1O | 2.01 |
| CC(C)C[C@H](CN)CC(=O)O | 67.7 |
| CC1(C)N([O-])[N+](=O)C1(C)Br (stereo not drawn) | 109 |
